According to PubChem BioAssay AID1159580 (chemical genetic matrix, 2015):
The whole screen tested about 5,500 compounds, of which about 2,000 (36%) were called active. Not shown: some 18% with an inconclusive outcome. Cut-off read from the data, not from the text of the source: active = normalized growth mostly below about 0.91 (no sharp cut-off); inconclusive = no clear call, values can overlap the other calls; inactive = mostly above about 0.92. This is one part of the list.

Assay: chemical genetic growth profiling, strain panel (AID 1159580);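 note: tested at 20 µM; growth read once vehicle control cultures reached saturation at 30 °C; 1 = growth at the plate median or of vehicle wells; lower values mean less growth of the strain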
Conditions: S. cerevisiae deletion strains, growth OD

Measured: normalized growth

CNC(=O)Oc1ccccc1OC(C)C
inactive: locus YAL013W, strain DEP1, active compounds read low 1.01 | locus YAL021C, strain ccr4, active compounds read low 0.987 | locus YAL026C, strain drs2, active compounds read low 0.99 | locus YAL030W, strain snc1, active compounds read low 0.992 | locus YBL061C, strain skt5, active compounds read low 0.987 | locus YBR009C, strain hhf1, active compounds read low 0.99 | locus YBR021W, strain FUR4, active compounds read low 1.02 | locus YBR023C, strain chs3, active compounds read low 0.985 | locus YBR171W, strain sec66, active compounds read low 0.97 | locus YBR229C, strain ROT2, active compounds read low 1.02 | locus YBR231C, strain swc5, active compounds read low 0.984 | locus YBR279W, strain paf1, active compounds read low 0.989 | locus YCL011C, strain gbp2, active compounds read low 0.994 | locus YCL016C, strain dcc1, active compounds read low 0.99 | locus YCL029C, strain bik1, active compounds read low 0.994 | locus YCL061C, strain MRC1, active compounds read low 0.994 | locus YCL069W, strain vba3, active compounds read low 0.989 | locus YCR088W, strain abp1, active compounds read low 0.99 | locus YDL005C, strain med2, active compounds read low 0.985 | locus YDL035C, strain GPR1, active compounds read low 1.03 | locus YDL040C, strain nat1, active compounds read low 0.979 | locus YDL074C, strain BRE1, active compounds read low 1.08 | locus YDL101C, strain DUN1, active compounds read low 1.02 | locus YDL134C, strain PPH21, active compounds read low 1.02 | locus YDL185W, strain tfp1, active compounds read low 0.979 | locus YDL192W, strain arf1, active compounds read low 0.989 | locus YDR001C, strain nth1, active compounds read low 0.993 | locus YDR069C, strain doa4, active compounds read low 0.983 | locus YDR101C, strain arx1, active compounds read low 0.983 | locus YDR137W, strain rgp1, active compounds read low 1.05 | locus YDR150W, strain NUM1, active compounds read low 1.02 | locus YDR159W, strain sac3, active compounds read low 0.973 | locus YDR162C, strain NBP2, active compounds read low 1.01 | locus YDR195W, strain ref2 0.915 | locus YDR297W, strain sur2, active compounds read low 0.998 | locus YDR318W, strain mcm21, active compounds read low 0.996 | locus YDR334W, strain swr1, active compounds read low 0.982 | locus YDR335W, strain msn5, active compounds read low 0.998 | locus YDR388W, active compounds read low 0.986 | locus YDR392W, strain spt3, active compounds read low 0.978 | locus YDR502C, strain sam2, active compounds read low 1 | locus YEL003W, strain gim4, active compounds read low 0.993 | locus YEL037C, strain rad23, active compounds read low 0.989 | locus YEL061C, strain CIN8 (second series), active compounds read low 0.983 | locus YEL061C, strain CIN8, active compounds read low 1.01 | locus YER015W, strain faa2, active compounds read low 0.991 | locus YER016W, strain bim1, active compounds read low 0.991 | locus YER110C, active compounds read low 0.994 | locus YER111C, strain swi4, active compounds read low 0.984 | locus YER155C, strain BEM2 (second series), active compounds read low 0.97 | locus YER155C, strain BEM2, active compounds read low 1.02 | locus YER167W, strain BCK2, active compounds read low 1 | locus YFR010W, strain ubp6, active compounds read low 0.992 | locus YGL078C, strain dbp3, active compounds read low 0.966 | locus YGL086W, strain mad1, active compounds read low 0.994 | locus YGL167C, strain pmr1, active compounds read low 0.987 | locus YGL173C, strain kem1, active compounds read low 0.987 | locus YGL227W, strain vid30, active compounds read low 0.982 | locus YGL240W, strain doc1, active compounds read low 0.974 | locus YGL248W, strain PDE1, active compounds read low 1.02 | locus YGL253W, strain hxk2, active compounds read low 0.99 | locus YGR078C, strain PAC10, active compounds read low 1.03 | locus YGR135W, strain pre9, active compounds read low 0.993 | locus YGR229C, strain SMI1, active compounds read low 1.03 | locus YGR252W, strain gcn5, active compounds read low 0.991 | locus YHR013C, strain ard1, active compounds read low 0.954 | locus YHR027C, strain rpn1, active compounds read low 0.996 | locus YHR030C, strain SLT2, active compounds read low 1.02 | locus YHR079C, strain IRE1 (second series), active compounds read low 0.988 | locus YHR094C, strain hxt1, active compounds read low 0.992 | locus YHR129C, strain ARP1, active compounds read low 1.03 | locus YHR142W, strain chs7, active compounds read low 1 | locus YHR200W, strain rpn10, active compounds read low 0.986 | locus YIL066C, strain RNR3, active compounds read low 1.02 | locus YIL073C, strain SPO22, active compounds read low 0.999 | locus YIL125W, strain kgd1, active compounds read low 0.984 | locus YIR030C, strain dcg1, active compounds read low 0.986 | locus YJL092W, strain hpr5, active compounds read low 0.998 | locus YJL095W, strain BCK1 (second series), active compounds read low 0.986 | locus YJL095W, strain BCK1, active compounds read low 1.02 | locus YJL115W, strain asf1, active compounds read low 0.972 | locus YJL129C, strain trk1, active compounds read low 0.986 | locus YJL134W, strain LCB3, active compounds read low 1.02 | locus YJL154C, strain vps35, active compounds read low 0.993 | locus YJL164C, strain tpk1, active compounds read low 0.996 | locus YJL166W, strain qcr8, active compounds read low 0.994 | locus YJL168C, strain set2, active compounds read low 0.989 | locus YJL187C, strain SWE1 (second series), active compounds read low 1.02 | locus YJL187C, strain SWE1, active compounds read low 0.995
